Assay results from the supplement of paper PMC10849652.
Targets with a hit are over-represented here; the source holds about 7,900 in all. About 0.6% of all pairs of compound and target were hits.

How the values were obtained:
Assay in all cases: log2 fold change, soluble protein after heating vs DMSO (PISA); higher = thermal stabilisation; K562 cells, 10 uM, 30 min; active = over 0.2 and 3.5 SD of the protein, either way, in both replicates (recomputed)
[1] = compound: C1=CC=C(C=C1)[C@H](COC2=CC3=C(C=C2)NC(=O)N3)NC(=O)C4=CC=CN(C4=O)CC5=CC(=C(C=C5)F)F
Procedure, shortened: (§1)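 K562 cells at 2×10^6 cells/mL were exposed to 10 μM compound for 30 min, then aliquots were heated for 3 min across 48°C-58°C, pooled, and extracted in PBS containing 0.5% NP-40 at 4°C. The supernatant after 21,000xg for 90 min was taken as soluble protein and measured by TMTpro 16plex LC-MS/MS with channel sums equalised. Thermal stability is reported relative to control samples, with values from duplicates. Fold changes are given on a log2 scale.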

[2] = compound: CC1=C(SC2=C1C(=N[C@H](C3=NN=C(N32)C)CC(=O)N)C4=CC=C(C=C4)Cl)C
Procedure, shortened: as §1

[3] = compound: CC1=C2C(=CC=C1)N=C(N(C2=O)C3=CC=CC=C3C)CN4C=NC5=C(N=CN=C54)N
Procedure, shortened: as §1

[4] = compound: c1ccc([C@@H]2C[C@H]2NC2CCNCC2)cc1
Procedure, shortened: as §1

[5] = compound: Cc1sc2c(c1C)C(c1ccc(Cl)cc1)=N[C@@H](CC(=O)OC(C)(C)C)c1nnc(C)n1-2
Procedure, shortened: as §1

Measured: log2 fold change

SNX2 isoform 2 (UniProt O60749)
inactive: [1] 0.092 | [2] 0.217 | [3] 0.094 | [4] 0.066

TCOF1 isoform 3 (UniProt Q13428)
inactive: [5] -0.093

SUN1 isoform 9 (UniProt O94901)
inactive: [2] -0.114 | [3] 0.013 | [5] 0.109 | [4] 0.018

SLC35B4 (UniProt Q969S0)
UniProt Q969S0, sequence (Q969S0 whole entry, looked up): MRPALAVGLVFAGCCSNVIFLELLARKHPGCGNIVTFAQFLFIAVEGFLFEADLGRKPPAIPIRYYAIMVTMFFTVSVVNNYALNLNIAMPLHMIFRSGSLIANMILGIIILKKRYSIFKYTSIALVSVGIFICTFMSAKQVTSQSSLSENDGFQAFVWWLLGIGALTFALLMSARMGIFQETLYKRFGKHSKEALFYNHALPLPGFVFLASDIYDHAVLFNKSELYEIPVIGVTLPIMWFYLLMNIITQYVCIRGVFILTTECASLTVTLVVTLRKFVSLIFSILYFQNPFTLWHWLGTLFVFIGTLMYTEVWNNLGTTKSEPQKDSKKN
inactive: [1] 0.061 | [3] -0.069 | [5] -0.137

SSB (UniProt E7ERC4)
inactive: [3] 0.188

SLC35B1 isoform 2 (UniProt P78383)
UniProt P78383, sequence (P78383 whole entry, looked up): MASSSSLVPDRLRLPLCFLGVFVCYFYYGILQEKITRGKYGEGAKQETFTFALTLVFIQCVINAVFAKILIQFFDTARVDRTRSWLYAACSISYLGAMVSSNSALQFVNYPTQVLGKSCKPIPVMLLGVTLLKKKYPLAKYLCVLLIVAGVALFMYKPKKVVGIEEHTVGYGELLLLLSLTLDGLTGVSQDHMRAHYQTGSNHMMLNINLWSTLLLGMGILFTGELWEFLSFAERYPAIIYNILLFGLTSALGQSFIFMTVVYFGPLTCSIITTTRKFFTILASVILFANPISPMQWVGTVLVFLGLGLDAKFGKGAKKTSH
inactive: [1] -0.166 | [2] -0.233 | [3] 0.146 | [5] -0.215 | [4] 0.027

SLC9A6 isoform 3 (UniProt Q92581)
UniProt Q92581, sequence (Q92581 whole entry, looked up): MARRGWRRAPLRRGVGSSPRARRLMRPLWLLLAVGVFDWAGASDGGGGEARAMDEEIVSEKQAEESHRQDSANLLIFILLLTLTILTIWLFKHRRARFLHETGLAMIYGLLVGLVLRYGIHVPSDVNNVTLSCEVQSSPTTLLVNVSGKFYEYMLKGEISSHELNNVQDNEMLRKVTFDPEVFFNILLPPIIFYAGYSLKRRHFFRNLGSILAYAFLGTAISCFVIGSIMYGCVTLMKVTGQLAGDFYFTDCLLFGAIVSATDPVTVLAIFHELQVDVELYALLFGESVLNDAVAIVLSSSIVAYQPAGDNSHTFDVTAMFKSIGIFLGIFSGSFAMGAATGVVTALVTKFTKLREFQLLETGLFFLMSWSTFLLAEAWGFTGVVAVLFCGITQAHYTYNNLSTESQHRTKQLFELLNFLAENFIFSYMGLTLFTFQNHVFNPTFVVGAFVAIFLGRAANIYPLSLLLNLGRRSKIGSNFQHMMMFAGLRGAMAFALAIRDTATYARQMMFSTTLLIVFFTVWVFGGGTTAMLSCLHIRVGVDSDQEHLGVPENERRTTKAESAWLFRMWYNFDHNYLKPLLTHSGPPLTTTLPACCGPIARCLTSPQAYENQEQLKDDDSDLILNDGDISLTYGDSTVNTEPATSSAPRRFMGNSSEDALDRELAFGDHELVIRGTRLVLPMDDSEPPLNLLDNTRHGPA
inactive: [1] -0.057 | [2] 0.003 | [5] -0.005 | [4] 0.089

SRFBP1 (UniProt Q8NEF9)
inactive: [1] 0.011 | [2] -0.14 | [5] 0.048 | [4] -0.013

SSBP4 (UniProt Q9BWG4)
inactive: [1] 0.086 | [5] 0.037

TAOK1 (UniProt Q7L7X3)
UniProt Q7L7X3, sequence (Q7L7X3 whole entry, looked up): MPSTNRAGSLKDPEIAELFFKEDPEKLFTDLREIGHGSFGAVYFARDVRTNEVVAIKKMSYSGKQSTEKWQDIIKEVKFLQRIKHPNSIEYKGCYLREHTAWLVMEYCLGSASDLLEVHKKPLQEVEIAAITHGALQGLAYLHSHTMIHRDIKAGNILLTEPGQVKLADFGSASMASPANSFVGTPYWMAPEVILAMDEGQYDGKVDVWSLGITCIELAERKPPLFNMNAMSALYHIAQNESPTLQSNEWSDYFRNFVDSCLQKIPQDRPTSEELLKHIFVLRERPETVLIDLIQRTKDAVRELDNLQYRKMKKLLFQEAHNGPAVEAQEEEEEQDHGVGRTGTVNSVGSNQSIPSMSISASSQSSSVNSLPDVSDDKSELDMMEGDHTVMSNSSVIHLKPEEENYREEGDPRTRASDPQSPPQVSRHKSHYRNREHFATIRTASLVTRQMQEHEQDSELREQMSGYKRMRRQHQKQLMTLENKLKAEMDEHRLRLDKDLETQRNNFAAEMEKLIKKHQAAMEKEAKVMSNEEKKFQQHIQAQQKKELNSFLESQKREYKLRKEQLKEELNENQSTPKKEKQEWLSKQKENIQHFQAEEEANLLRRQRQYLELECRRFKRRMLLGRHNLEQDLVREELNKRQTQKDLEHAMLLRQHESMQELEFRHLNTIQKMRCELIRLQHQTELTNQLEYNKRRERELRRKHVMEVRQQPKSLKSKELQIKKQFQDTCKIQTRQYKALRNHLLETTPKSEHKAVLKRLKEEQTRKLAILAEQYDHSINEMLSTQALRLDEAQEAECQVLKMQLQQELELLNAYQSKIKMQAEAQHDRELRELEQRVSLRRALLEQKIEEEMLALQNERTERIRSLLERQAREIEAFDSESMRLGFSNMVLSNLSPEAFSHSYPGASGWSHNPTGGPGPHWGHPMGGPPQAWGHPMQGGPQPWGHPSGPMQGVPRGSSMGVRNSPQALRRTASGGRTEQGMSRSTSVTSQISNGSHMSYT
inactive: [1] 0.057 | [2] 0.095 | [3] 0.041 | [5] 0.012 | [4] 0.002

TDP1 (UniProt Q9NUW8)
inactive: [2] 0.068 | [4] 0.054

SMARCA4 (UniProt P51532)
inactive: [1] 0.073 | [2] -0.023 | [3] 0.244 | [4] -0.027

STAT5B (UniProt P51692)
inactive: [1] 0.036 | [2] 0.08 | [3] 0.05 | [5] 0.033 | [4] 0.052

SLC9A6 isoform 2 (UniProt Q92581)
inactive: [1] -0.007 | [2] 0.066 | [3] 0.068 | [5] -0.014 | [4] 0.047

SUPT5H isoform 2 (UniProt O00267)
inactive: [3] -0.015

SRSF9 (UniProt Q13242)
UniProt Q13242, sequence (Q13242 whole entry, looked up): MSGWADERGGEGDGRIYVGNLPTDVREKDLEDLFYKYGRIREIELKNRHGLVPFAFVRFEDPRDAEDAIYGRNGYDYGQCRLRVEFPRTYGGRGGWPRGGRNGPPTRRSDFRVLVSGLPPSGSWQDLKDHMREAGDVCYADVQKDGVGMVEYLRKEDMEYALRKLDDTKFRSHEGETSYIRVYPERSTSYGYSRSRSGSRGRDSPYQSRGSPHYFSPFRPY
inactive: [1] 0.045 | [2] -0.452 | [3] -0.38 | [4] 0.041

TM7SF2 (UniProt O76062)
inactive: [2] 0.182 | [3] -0.129 | [4] 0.159

THAP9 (UniProt Q9H5L6)
inactive: [1] 0.093 | [2] 0.167 | [4] -0.046

SNX5 (UniProt Q9Y5X3)
inactive: [1] -0.016 | [2] 0.045 | [3] 0.014 | [5] 0.04 | [4] -0.071

SNUPN (UniProt O95149)
UniProt O95149, sequence (O95149 whole entry, looked up): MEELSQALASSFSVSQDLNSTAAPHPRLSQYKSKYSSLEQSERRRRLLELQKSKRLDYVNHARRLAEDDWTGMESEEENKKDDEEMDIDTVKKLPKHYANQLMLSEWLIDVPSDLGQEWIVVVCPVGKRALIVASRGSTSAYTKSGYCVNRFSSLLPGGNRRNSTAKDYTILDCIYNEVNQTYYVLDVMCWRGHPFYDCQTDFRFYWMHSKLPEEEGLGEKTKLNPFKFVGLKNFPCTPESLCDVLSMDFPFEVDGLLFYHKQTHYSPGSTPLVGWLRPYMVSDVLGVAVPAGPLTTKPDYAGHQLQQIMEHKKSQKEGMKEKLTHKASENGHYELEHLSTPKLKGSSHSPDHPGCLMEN
inactive: [1] -0.027 | [2] 0.051 | [3] 0.067 | [5] 0.03 | [4] 0.021

SLC39A1 (UniProt Q9NY26)
inactive: [2] -0.156 | [4] 0.053

TGFBRAP1 (UniProt Q8WUH2)
inactive: [1] -0.021 | [2] 0.03 | [3] 0.075 | [5] -0.105 | [4] -0.004

TM7SF3 (UniProt Q9NS93)
UniProt Q9NS93, sequence (Q9NS93 whole entry, looked up): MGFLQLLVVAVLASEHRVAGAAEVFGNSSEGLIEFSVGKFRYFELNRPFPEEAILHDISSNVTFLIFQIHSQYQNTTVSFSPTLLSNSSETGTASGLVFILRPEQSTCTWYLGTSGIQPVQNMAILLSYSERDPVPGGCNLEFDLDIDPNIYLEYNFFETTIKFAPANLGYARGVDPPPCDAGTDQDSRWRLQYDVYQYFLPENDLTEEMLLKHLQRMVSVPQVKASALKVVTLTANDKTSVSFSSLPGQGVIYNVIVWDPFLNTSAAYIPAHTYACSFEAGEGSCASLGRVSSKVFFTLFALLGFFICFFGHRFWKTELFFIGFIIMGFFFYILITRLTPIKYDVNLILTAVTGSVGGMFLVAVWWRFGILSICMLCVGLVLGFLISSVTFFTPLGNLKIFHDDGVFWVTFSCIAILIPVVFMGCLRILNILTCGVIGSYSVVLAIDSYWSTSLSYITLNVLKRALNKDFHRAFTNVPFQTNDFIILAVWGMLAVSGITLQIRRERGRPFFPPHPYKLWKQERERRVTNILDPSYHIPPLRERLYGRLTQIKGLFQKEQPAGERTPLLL
inactive: [1] -0.058 | [2] 0.104 | [5] -0.037 | [4] 0.196

SNW1 (UniProt Q13573)
UniProt Q13573, sequence (Q13573 whole entry, looked up): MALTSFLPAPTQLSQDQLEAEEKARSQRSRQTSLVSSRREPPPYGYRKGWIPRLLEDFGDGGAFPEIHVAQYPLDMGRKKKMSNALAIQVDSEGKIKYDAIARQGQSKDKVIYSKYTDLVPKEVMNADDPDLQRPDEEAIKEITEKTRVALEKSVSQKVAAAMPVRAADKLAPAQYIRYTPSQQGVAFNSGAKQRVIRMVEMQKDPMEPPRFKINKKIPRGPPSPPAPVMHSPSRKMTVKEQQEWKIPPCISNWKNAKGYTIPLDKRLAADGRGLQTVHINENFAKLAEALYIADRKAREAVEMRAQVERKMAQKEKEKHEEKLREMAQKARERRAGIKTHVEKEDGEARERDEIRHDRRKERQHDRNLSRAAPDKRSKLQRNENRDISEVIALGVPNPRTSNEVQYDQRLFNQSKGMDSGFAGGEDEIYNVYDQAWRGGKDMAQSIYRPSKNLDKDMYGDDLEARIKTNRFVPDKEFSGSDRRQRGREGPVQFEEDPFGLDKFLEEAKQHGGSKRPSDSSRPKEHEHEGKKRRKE
inactive: [1] 0.03 | [2] 0.015 | [3] -0.036 | [5] 0.055 | [4] -0.035

SREK1 isoform 2 (UniProt Q8WXA9)
inactive: [1] 0.05 | [2] -0.06 | [3] -0.039 | [5] -0.037 | [4] 0.026

SLC46A1 (UniProt Q96NT5)
UniProt Q96NT5, sequence (Q96NT5 whole entry, looked up): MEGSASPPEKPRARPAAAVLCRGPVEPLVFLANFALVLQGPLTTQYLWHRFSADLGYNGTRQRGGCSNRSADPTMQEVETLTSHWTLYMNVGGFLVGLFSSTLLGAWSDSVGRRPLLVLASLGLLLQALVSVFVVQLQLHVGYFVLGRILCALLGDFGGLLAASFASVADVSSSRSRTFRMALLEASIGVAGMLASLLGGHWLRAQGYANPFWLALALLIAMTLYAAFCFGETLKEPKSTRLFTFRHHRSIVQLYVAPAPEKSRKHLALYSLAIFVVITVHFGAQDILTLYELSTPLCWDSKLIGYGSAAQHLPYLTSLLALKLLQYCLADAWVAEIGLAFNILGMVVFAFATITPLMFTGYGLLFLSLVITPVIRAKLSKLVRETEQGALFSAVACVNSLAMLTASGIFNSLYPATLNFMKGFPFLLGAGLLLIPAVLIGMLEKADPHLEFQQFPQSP
inactive: [2] -0.09 | [3] 0.075 | [5] 0.024 | [4] 0.256

SLIRP (UniProt Q9GZT3)
inactive: [1] -0.038 | [2] -0.073 | [3] 0.01 | [5] -0.016 | [4] 0.042

SLC8B1 (UniProt Q6J4K2)
inactive: [1] 0.094 | [2] 0.178 | [3] 0.019 | [4] -0.049

TIMM10B (UniProt Q9Y5J6)
UniProt Q9Y5J6, sequence (Q9Y5J6 whole entry, looked up): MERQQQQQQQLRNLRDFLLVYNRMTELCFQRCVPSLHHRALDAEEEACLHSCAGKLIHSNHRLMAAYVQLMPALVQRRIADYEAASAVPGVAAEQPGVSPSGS
inactive: [1] -0.018 | [2] 0.18 | [3] 0.058 | [5] 0.066 | [4] -0.026

SRSF6 (UniProt Q13247)
UniProt Q13247, sequence (Q13247 whole entry, looked up): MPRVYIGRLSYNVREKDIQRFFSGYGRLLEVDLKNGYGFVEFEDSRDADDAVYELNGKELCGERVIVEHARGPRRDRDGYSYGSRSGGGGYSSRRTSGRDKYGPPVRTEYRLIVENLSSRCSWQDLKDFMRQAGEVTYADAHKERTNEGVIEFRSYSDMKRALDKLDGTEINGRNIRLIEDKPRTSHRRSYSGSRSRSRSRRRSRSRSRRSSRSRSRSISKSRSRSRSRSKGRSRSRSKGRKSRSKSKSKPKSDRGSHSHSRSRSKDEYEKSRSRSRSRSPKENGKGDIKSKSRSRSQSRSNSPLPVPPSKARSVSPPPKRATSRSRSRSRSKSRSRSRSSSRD
inactive: [1] -0.071 | [2] -0.453 | [3] -0.109 | [5] 0.217 | [4] 0.015

SSBP4 (UniProt U3KPY3)
inactive: [3] 0

TC2N (UniProt Q8N9U0)
inactive: [3] 0.053 | [5] 0.08
